In PubChem BioAssay (NCI):
Compounds without any hit were thinned out: in the full panel of roughly 79,000, 15% have a hit. The source made the active and inactive calls. No stated cut-off is given here; in the data, active means growth inhibition above about 70%; inactive means the rest.

Assays:
[1] = NCI Yeast Anticancer Drug Screen. Data for the rad52 strain (AID 147);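 further: 0% = growth of vehicle-treated control cultures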; details: S. cerevisiae rad52 mutant growth inhibition, active compounds read high
Outline: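 DNA repair-defective yeast; compound exposure; growth scored against vehicle controls.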

[2] = NCI Yeast Anticancer Drug Screen. Data for the wt1 strain (AID 149);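 further: 0% = growth of vehicle-treated wt1 cultures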; details: S. cerevisiae wt1 strain (SPY 50644) growth inhibition, active compounds read high
Outline: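 Measured: growth of wt1 yeast under compound versus vehicle treatment, reported as inhibition.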

[3] = NCI Yeast Anticancer Drug Screen. Data for the rad50EPP+ strain (AID 151);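 further: 0% = growth of vehicle-treated control cultures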; details: S. cerevisiae rad50 mutant strain, active compounds read high
Outline: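 rad50EPP+ yeast treated with test compounds. Readout: growth vs vehicle control.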

[4] = NCI Yeast Anticancer Drug Screen. Data for the rad50 strain (AID 155);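 further: 0% = growth of vehicle-only cultures of the same strain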; details: S. cerevisiae rad50 strain growth inhibition, active compounds read high
Outline: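 Growth of the mutant yeast was measured after compound exposure and referenced to vehicle-treated cultures.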

[5] = NCI Yeast Anticancer Drug Screen. Data for the mec2-1 strain (AID 157); details: S. cerevisiae mec2-1 strain, active compounds read high
Outline: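 Growth inhibition is read against vehicle-treated controls after compound exposure of the mec2-1 yeast strain, which is defective in DNA damage repair or cell cycle control.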

[6] = NCI Yeast Anticancer Drug Screen. Data for the rad14 strain (AID 159);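 further: 0% = growth of vehicle-treated control cultures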; details: S. cerevisiae rad14 strain growth inhibition, active compounds read high
Outline: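 Here, inhibition of yeast growth was measured after compound exposure, using a strain with a genetic defect in DNA damage repair and vehicle-treated cultures as the reference.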

[7] = NCI Yeast Anticancer Drug Screen. Data for the sgs1 mgt1 strain (AID 161);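 further: 0% = growth of cultures given vehicle only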; details: S. cerevisiae sgs1 mgt1 strain, active compounds read high
Outline: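 Growth of a repair-deficient yeast mutant was monitored after compound treatment and expressed as inhibition relative to vehicle-treated cultures.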

[8] = NCI Yeast Anticancer Drug Screen. Data for the CLN2oe strain (AID 163);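 further: 0% = growth of vehicle-only control cultures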; details: S. cerevisiae CLN2oe strain, active compounds read high
Outline: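 Compound-treated yeast; growth vs vehicle ctrl = % inhibition. Genetically altered strain (cell-cycle control).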

[9] = NCI Yeast Anticancer Drug Screen. Data for the cln2 rad14 strain (AID 165);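 further: 0% = growth equal to vehicle treated cultures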; details: S. cerevisiae cln2 rad14 strain, active compounds read high
Outline: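 Growth inhibition, relative to vehicle-treated controls, is the read-out. The test organism is a yeast strain with defined genetic alterations, cln2 rad14.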

[10] = NCI Yeast Anticancer Drug Screen. Data for the bub3 strain (AID 167); details: S. cerevisiae bub3 mutant strain, active compounds read high
Outline: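 Whole-cell yeast assay. The mutant strain was incubated with compounds, and growth inhibition was determined by comparison with vehicle-treated cells.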

[11] = NCI Yeast Anticancer Drug Screen. Data for the wt2 strain (AID 169);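 further: 0% = growth of vehicle-treated yeast cultures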; details: S. cerevisiae wt2 strain growth inhibition, active compounds read high
Outline: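 Compound exposure of yeast; growth compared with vehicle controls; inhibition reported.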

[12] = NCI Yeast Anticancer Drug Screen. Data for the mlh1 strain (AID 171);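 further: 0% = growth of vehicle-treated control cultures of the same strain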; details: S. cerevisiae mlh1 strain growth inhibition, active compounds read high
Outline: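 Compounds are applied to a genetically altered yeast strain, and its growth is compared with that of vehicle-treated cultures to give percent inhibition.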

[13] = NCI Yeast Anticancer Drug Screen. Data for the sgs1 strain (AID 173);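 further: 0% = growth of vehicle-only control cultures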; details: S. cerevisiae sgs1 mutant, active compounds read high
Outline: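 Compounds applied to genetically altered yeast; growth compared with vehicle-treated cultures to give % inhibition.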

[14] = NCI Yeast Anticancer Drug Screen. Data for the mlh1 rad18 strain (AID 175); details: S. cerevisiae mlh1 rad18 strain growth inhibition, active compounds read high
Outline: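 Cells of a genetically altered yeast strain, deficient in DNA damage repair, were treated with compound. Their growth was then compared with that of vehicle-treated cultures to give inhibition.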

[15] = NCI Yeast Anticancer Drug Screen. Data for the rad18 strain (AID 177); details: S. cerevisiae rad18 mutant growth inhibition, active compounds read high
Outline: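 Compounds are applied to a repair-deficient yeast strain, and growth is compared with that of vehicle-treated cultures to give percent inhibition.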

[16] = NCI Yeast Anticancer Drug Screen. Data for the mgt1 strain (AID 153); details: S. cerevisiae mgt1 mutant growth inhibition, active compounds read high
Outline: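 Growth inhibition relative to vehicle controls was scored for the mgt1 yeast strain after compound exposure.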

[17] = at 5.0 µM (retest, dose inferred, filed as 0.5)
[18] = at 50.0 µM (retest, dose inferred, filed as 5.0)

Measured: growth inhibition

c1c[nH]c(CN2CCN(Cc3ncc[nH]3)CC2)n1
active: [1]; at 3.7 µM 72% | [1]; at 11.0 µM 96% | [1]; at 33.0 µM 97% | [1]; at 100.0 µM 98% | [2]; at 11.0 µM 97% | [2]; at 33.0 µM 98% | [2]; at 100.0 µM 99% | [3]; at 11.0 µM 92% | [3]; at 33.0 µM 97% | [3]; at 100.0 µM 98% | [4]; at 3.7 µM 93% | [4]; [17] 89% | [4]; at 11.0 µM 97% | [4]; at 33.0 µM 97% | [4]; [18] 99% | [4]; at 50.0 µM 97.4% | [4]; at 100.0 µM 98% | [5]; at 11.0 µM 94% | [5]; at 33.0 µM 98% | [5]; [18] 98% | [5]; at 50.0 µM 97.7% | [5]; at 100.0 µM 98% | [6]; at 11.0 µM 95% | [6]; at 33.0 µM 98% | [6]; at 100.0 µM 99% | [7]; [18] 99% | [7]; at 50.0 µM 98.5% | [8]; at 11.0 µM 96% | [8]; at 33.0 µM 98% | [8]; at 100.0 µM 98% | [9]; [18] 99% | [9]; at 50.0 µM 98.7% | [10]; at 11.0 µM 97% | [10]; at 33.0 µM 97% | [10]; [18] 99% | [10]; at 50.0 µM 97.8% | [10]; at 100.0 µM 98% | [11]; at 11.0 µM 98% | [11]; at 33.0 µM 99% | [11]; at 100.0 µM 99% | [12]; at 11.0 µM 97% | [12]; at 33.0 µM 98% | [12]; at 100.0 µM 99% | [13]; at 11.0 µM 96% | [13]; at 33.0 µM 98% | [13]; at 100.0 µM 99% | [14]; [18] 98% | [14]; at 50.0 µM 98% | [15]; at 11.0 µM 96% | [15]; at 33.0 µM 98% | [15]; at 100.0 µM 98%
inactive: [1]; at 1.2 µM 0% | [2]; at 1.2 µM -1% | [2]; at 3.7 µM 7% | [3]; at 1.2 µM -3% | [3]; at 3.7 µM 3% | [4]; at 1.2 µM 4% | [5]; at 1.2 µM -5% | [5]; at 3.7 µM -1% | [5]; [17] 26% | [6]; at 1.2 µM -4% | [6]; at 3.7 µM 18% | [7]; [17] 34% | [8]; at 1.2 µM -3% | [8]; at 3.7 µM 12% | [9]; [17] -69% | [10]; at 1.2 µM -6% | [10]; at 3.7 µM 27% | [10]; [17] 1% | [11]; at 1.2 µM -1% | [11]; at 3.7 µM 54% | [12]; at 1.2 µM -5% | [12]; at 3.7 µM 37% | [13]; at 1.2 µM -2% | [13]; at 3.7 µM 17% | [14]; [17] 46% | [15]; at 1.2 µM 0% | [15]; at 3.7 µM 64%

CCN(CC)CCC(=O)Nc1ccc2sc3ccccc3c(=O)c2n1
inactive: [1]; at 1.2 µM 33% | [2]; at 1.2 µM -4% | [2]; at 3.7 µM -2% | [2]; at 11.0 µM 1% | [2]; at 33.0 µM 10% | [2]; at 100.0 µM 8% | [3]; at 1.2 µM 25% | [3]; at 3.7 µM 66% | [16]; at 1.2 µM -1% | [16]; at 3.7 µM -4% | [16]; at 11.0 µM 5% | [16]; at 33.0 µM 4% | [16]; at 100.0 µM 3% | [4]; at 1.2 µM 21% | [4]; at 3.7 µM 53% | [4]; [17] 6% | [4]; at 50.0 µM 70% | [5]; at 1.2 µM 1% | [5]; at 3.7 µM 3% | [5]; [17] 4% | [5]; at 11.0 µM 13% | [5]; at 33.0 µM 24% | [5]; [18] -1% | [5]; at 50.0 µM -14.1% | [5]; at 100.0 µM 20% | [7]; [17] -22% | [7]; [18] -2% | [7]; at 50.0 µM 31.8% | [8]; at 1.2 µM 0% | [8]; at 3.7 µM -13% | [8]; at 11.0 µM -5% | [8]; at 33.0 µM 6% | [8]; at 100.0 µM 8% | [9]; [17] 21% | [9]; [18] 11% | [9]; at 50.0 µM 21.4% | [10]; at 1.2 µM -3% | [10]; at 3.7 µM 4% | [10]; [17] -20% | [10]; at 11.0 µM -3% | [10]; at 33.0 µM -2% | [10]; [18] -2% | [10]; at 50.0 µM 14.3% | [10]; at 100.0 µM -5% | [11]; at 1.2 µM -2% | [11]; at 3.7 µM -3% | [11]; at 11.0 µM 2% | [11]; at 33.0 µM 16% | [11]; at 100.0 µM 12% | [12]; at 1.2 µM -2% | [12]; at 3.7 µM -8% | [12]; at 11.0 µM 1% | [12]; at 33.0 µM 12% | [12]; at 100.0 µM 7% | [13]; at 1.2 µM -25% | [13]; at 3.7 µM 3% | [13]; at 11.0 µM 15% | [13]; at 33.0 µM 39% | [13]; at 100.0 µM 26% | [14]; [17] -6% | [14]; [18] 1% | [14]; at 50.0 µM 25.8% | [15]; at 1.2 µM -5% | [15]; at 3.7 µM -4% | [15]; at 11.0 µM -1% | [15]; at 33.0 µM -1% | [15]; at 100.0 µM 9%
active: [1]; at 3.7 µM 70% | [1]; at 11.0 µM 92% | [1]; at 33.0 µM 95% | [1]; at 100.0 µM 94% | [3]; at 11.0 µM 89% | [3]; at 33.0 µM 94% | [3]; at 100.0 µM 94% | [4]; at 11.0 µM 85% | [4]; at 33.0 µM 93% | [4]; [18] 90% | [4]; at 100.0 µM 91%
